The supplement of paper PMC11417369
± gives the standard deviation of the averaged measurements. In all, about 25,000 sequences were measured (“ln(normalized median fluorescence intensity)”: median about 8.6, highest 2% from about 10 on). The sample holds the highest values, similar sequences and a random draw of the others, so the mix is not that of the screen.

The sequences below were run on PfAP2-EXP AP2 domain (GST-tagged) (assay: gcPBM binding intensity (ln(normalized median fluorescence intensity)); higher = stronger DNA binding).
Method in brief: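 Using an Agilent 4 × 180k array, primer-extended double-stranded 36-bp intergenic genomic probes and negative controls were exposed for 1 h to GST-fused P. falciparum DNA-binding domains expressed in E. coli. Binding was carried out in 1× PBS with 1% milk, 0.2 mg/ml BSA, 0.5% salmon testes DNA and 0.03% Triton X-100, and protein was detected with Alexa488 anti-GST antibody and a 488 nm scan. Binding intensity is the highest Masliner-normalised natural-log median intensity across replicate spots of either probe orientation.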

Sequence	gcPBM binding intensity (ln)
AAATGGAGTTAATATTGTACATATATATATATATAT [XGTACX_site5452]	10.3 ± 0.18
CATGTGCATATTAAATGTACATATATACATATATAC [XGTACX_site857]	8.835 ± 0.064
CATACACAGAAACACACACACATATATACATATATA [CACACA_site1094]	8.59 ± 0.56
ATAAATATAAATATATGTACATATATATATATATAT [XGTACX_site7433]	10.2 ± 0.15
AAAACAGACAAACACACACACACATATATATATATA [CACACA_site3393]	10.1 ± 0.49
TAATATTATTTTTCAGTGCAATATAACCTTAGAATT [GTGCAC_site9417]	8.38 ± 0.32
TTTAAGCAAAAACACACACACATATATATATATATA [CACACA_site349]	10.1 ± 0.41
AAAAAAAAAAAATACGTGCACTATGATATATTATAT	8.95 ± 0.092
ATAATCTGACAAATGTGTACACATATATATATATAT [XGTACX_site2379]	10.3 ± 0.34
AATTGAAAAGAATGAAGTACACATTTGATGATACAT [XGTACX_site5182]	8.62 ± 0.33
TATTATAAATAAATAGAAAAAAAAATGATAAATGGA [CACACA_negctrl_site865]	8.62 ± 0.42
AAATAATAAATATATCGTACAAATATCATATATAAA [XGTACX_site2771]	8.32 ± 0.38
ATATATAGATAATCAAGTACATAACAAGATATAAGA [XGTACX_site2186]	8.81 ± 0.47
TCATACATGTATATGTGTACATATAATGTATATTCC [XGTACX_site6082]	8.3 ± 0.3
ATGGACAAGTTAAACGCACACAAATATATACAGACA [CACACA_site1652]	9.15 ± 0.73
TGCATACTTTTGTAAGTGCATAAAATCGTACCATGC	8.71 ± 0.11
TATATATATATATATATACACACTATATAATTCAAA [CACACA_site1023]	10.2 ± 0.44
TTAATAACGTAATGTAAATGTTTCATACCCTTTTTT [CACACA_negctrl_site988]	8.36 ± 0.43
CACAAGAAAATTCACACACACACATATATATATATA [CACACA_site3880]	10.1 ± 0.27
ATATAATTAAAATGCTCACACACATAAAAAAAAATT [CACACA_site2148]	8.43 ± 0.55
TTTTTTTTATTTTGTTGTACGCTTATTTGTATATAT [XGTACX_site7325]	8.95 ± 0.45
CCCACTAAAAAACACACACACACACCCATATATATA [CACACA_site6140]	8.98 ± 0.31
AAAAAAAAAAAAAACACACACACACCCAAATATATA [CACACA_site1169]	8.71 ± 0.3

Sequence	gcPBM binding intensity (ln)
CAAGAAAAGAAACACACACACATATATATATATATA [CACACA_site3881]	10.1 ± 0.26
AGATTTAAATATCATACACACTTTATCTATAATACA [CACACA_site6581]	8.32 ± 0.4
CATACACATATATATTGTACACATATATGTATGTAT [XGTACX_site4030]	8.45 ± 0.28
AATGTAAAATATATGTGTACATATGTTTATATATAT [XGTACX_site2216]	8.71 ± 0.23
TACAGAAATTTATATATATATATATATATATATATA [XGTACX_negctrl_site209]	9.95 ± 0.62
CATATAATAAATAATACACACATATTGTAAATATAT [CACACA_site5734]	8.43 ± 0.44
AAAAAAAAAAAAGAAACACACATATATATATATATA [CACACA_site140]	10.1 ± 0.6
GTGAATATTAAAAAATGTACACAATTATATGTATAT [XGTACX_site4834]	8.49 ± 0.28
ATATTATCATTTTTTTTAATGGAAAAAAAAAAAAAA [CACACA_negctrl_site1298]	8.2 ± 0.61
CACCCACACCAACACACACACATATATAATATATAT [CACACA_site595]	8.81 ± 0.39
ATATATATATATATATGTACATACATACAATCATAT [XGTACX_site6410]	10.3 ± 0.45
TATATATATAATATATGTACATATTAATTATGTATA [XGTACX_site5366]	8.79 ± 0.13
TCTGGCATATAATATTGTACACATATATATATATAT [XGTACX_site8182]	10.2 ± 0.33
ATTTTTAATCATTTACAACCTAGTGATTATACAAAT [CACACA_negctrl_site1089]	8.51 ± 0.35
ATAATAAAAATAAAATGTACATACATAAATATATAT [XGTACX_site6228]	8.62 ± 0.28
ATAATGTTTTATAATACACACATTATATATATAAAT [CACACA_site6101]	8.4 ± 0.37
TAGTACACACAAAATACATGCGGGGTTTAATATTTA [TGCATGCA_site576]	8.78 ± 0.45
ATATATATATATATATGTACTTATTTATTTATATTA [XGTACX_site4646]	10.3 ± 0.39
TCTTATCATTTTAAATCACACACATATATATATATA [CACACA_site8925]	10.2 ± 0.16
CAAAATAAAAAATTCACACACATATAAATATAAATA [CACACA_site7065]	8.54 ± 0.24
TCGTGTTTTAAAAAAATGAAGAAAAGTAAAAAAAAA [XGTACX_negctrl_site23]	8.46 ± 0.67
GGGAGGATATTACACAGTACCCAGAAAATCTACGGA [XGTACX_site2551]	8.8 ± 0.43
TTGTGTACATATTAAGTGCATATATATATATATATA	10.4 ± 0.33

Sequence	gcPBM binding intensity (ln)
TATATATATATAATGTGTACACAAATATATATTATA [XGTACX_site8786]	9.74 ± 0.23
ATTATGTTAATAATATGTACATATATCTACATATAT [XGTACX_site7978]	8.37 ± 0.33
TGAATAATATACATACGTACATACATATATATAATA [XGTACX_site1302]	8.32 ± 0.3
AATATATCATAATGATGTACAAGTAAAACCGTTACA [XGTACX_site4280]	8.74 ± 0.52
AATATAATATAATGCACACATAAAAAAAAAAAAATC [CACACA_site1303]	8.7 ± 0.32
TATAAAAATAATATTACACACATGTAAAATGCCCGT [CACACA_site7522]	8.49 ± 0.31
TACAGATAAAAGTACACACACACACCGATATATATA [CACACA_site4675]	8.86 ± 0.38
TATTGCCCTTGACACACACACATATAAATAAATATA [CACACA_site7220]	8.63 ± 0.37
ACATATTAATTATTATGACATACATATCAGTTATTA [TGCATGCA_negctrl_site126]	8.38 ± 0.27
AAAACATTGTTTATGTGTACATAATTATATTTACAA [XGTACX_site6926]	8.45 ± 0.39
ATTTATTAATTACCATGTATAAAAAATTATATAATA [CACACA_negctrl_site581]	8.19 ± 0.51
AATAATAAAAAAAGTGCACACACATAATATATATAT [CACACA_site9100]	9.47 ± 0.099
ATATTATGTCTACATAAACACACATATATATAAAAA [CACACA_site7976]	8.62 ± 0.48
AAAAAAAATACATACACACACACACCCACATATATA [CACACA_site3561]	8.75 ± 0.65
CGTATGTGCGGACATGCATGCAATATACAAGAAAAA [TGCATGCA_site145]	10.2 ± 0.28
ATTTCCTTGAATGTTGCATGCTGTATTTTAATTAAA [TGCATGCA_site280]	9.88 ± 0.43
TTTTTTTATTATTAAAGTACTAAAAAATGAAAACTG [XGTACX_site6758]	8.26 ± 0.18
AGGATACACAGACACACACACATATATATATATATA [CACACA_site907]	10 ± 0.45
ATCTGACAAAAGTGTACACATATATATATATATATA [CACACA_site4814]	10.2 ± 0.61
AACGCACATATATTTATGTATATATATATATATATA [GTGCAC_negctrl_site478]	10.2 ± 0.31
TTTAAAAAATTATATTCACACACATACACATATATA [CACACA_site8076]	8.51 ± 0.59
CTTAAAAAAAAAAAATGTACACATAAAAAAAATACA [XGTACX_site6700]	8.52 ± 0.35
AAATAAAAAGGGTGCACACAAAAATATATATATATA [CACACA_site1728]	10.5 ± 0.6

Sequence	gcPBM binding intensity (ln)
AGCTCTCAAAATTATTCACACGTGTCCTGTTATATA [CACACA_site5415]	9.26 ± 0.47
TCATTCCATACTTTAACACACAAATATATTTAATCC [CACACA_site145]	8.76 ± 0.53
TAAAATTTTTTTGTTTGTACATATATATATATAATA [XGTACX_site5609]	8.72 ± 0.52
TTTATTAATTAAACCATACACACATAATTTTTTTAT [CACACA_site842]	8.34 ± 0.47
TATATATTAAAACACACACACATATATATATATATA [CACACA_site3787]	10 ± 0.38
AACTGATTATTTTTTTGTACATATATAATAATATAT [XGTACX_site5953]	8.61 ± 0.33
ATGCAATAATAATATTGTACGCATATATTTTTTACT [XGTACX_site3384]	8.41 ± 0.3
TTTTAATAATATGGATGTACATAAAAATAAATAAAT [XGTACX_site7937]	9.04 ± 0.38
TATATATAGCATATTTCACACACACCGAATGAATAT [CACACA_site9182]	8.64 ± 0.36
GTACATACATAAAACACACACATATATATATATATA [CACACA_site1826]	10.2 ± 0.75
TTTATATTCTTAAGTGTGCACTATATATATATATAT [GTGCAC_site9719]	10.38 ± 0.049
ATATATTTATATTTGTGTACATATTTATTATATTTA [XGTACX_site404]	8.46 ± 0.28
TTTTATCGTTTTTTTTTTTTTTTTTTTTTTTTTTTT [CACACA_negctrl_site1309]	9.06 ± 0.092
ATCCATCTTTTAATTTGTACTTATTCTTTTTTCTTT [XGTACX_site5299]	9 ± 0.67
TTTGAATAAAAACAAAAAATTAAATTAAATTAAATA [CACACA_negctrl_site312]	8.15 ± 0.5
AAATTGTGTTCATCAGCACACACAACATCATGTAAT [CACACA_site8556]	8.51 ± 0.41
ATATATAATCATCACACATGCAGCCCTGATGAAAAA [TGCATGCA_site687]	8.77 ± 0.38
TATATATATATATATACACACATATATATATTTTTC [CACACA_site3983]	10.2 ± 0.26
TATATATATATATAATGTACATATATATAATATACA [XGTACX_site1552]	10.1 ± 0.27
ATATAAATATAAACATGTACATATATATATATATAT [XGTACX_site2824]	10.3 ± 0.79
GATATTCATTATATATGTACATATATGTAATATATA [XGTACX_site2210]	8.55 ± 0.24
